# Measured values: the supplement of paper PMC12636033
# ± gives the standard deviation of the averaged measurements. Whole data set: some 33,000 sequences, median “E-score (rank enrichment, -0.5 to 0.5)” near -0.0075, cut for the highest 2% near 0.23. Many of the other results were omitted from the sample, so the highest values are more common in it than they were.
# Test system: WT Max(13-93) synthetic (M65Nle)
# Experiment: PBM 8-mer E-score (E-score (rank enrichment, -0.5 to 0.5)); higher = stronger preferential binding
# Protocol: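 Protein binding microarray (universal PBM chip covering all 10-mers in fixed probe flanks) with chemically synthesized human Max(13-93) bHLH-LZ analogs (not full-length Max) bearing noncanonical residues (hArg, Tha, Aib, Nle at 65) and aromatic Cys staples. Read-out per 8-mer (and its reverse complement): E-score (rank-based enrichment, -0.5 to 0.5) and Z-score of median probe intensity.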
row,Sequence,PBM 8-mer E-score
1,CATAATTA,0.236 ± 0.025
2,ATTTTCGG,0.129 ± 0.056
3,AATTATCA,0.273 ± 0.083
4,CTGTCTGA,0.00168 ± 0.0099
5,CAGGGTCA,-0.0768 ± 0.019
6,TCCGGTCA,-0.19 ± 0.054
7,ATATTAAC,0.218 ± 0.013
8,TCGCTGAA,-0.0377 ± 0.086
9,AACGTGGC,0.218 ± 0.022
10,AAAGTACG,0.0681 ± 0.065
11,ACGCGTGC,0.244 ± 0.02
12,ATGTGCGC,0.1696 ± 0.00066
13,AGTAGCGC,-0.0656 ± 0.04
14,ATGTGTAG,0.25 ± 0.041
15,ACATACAC,0.139 ± 0.048
16,AACATACG,0.246 ± 0.04
17,GACCATGA,-0.0818 ± 0.059
18,GTGGTGCA,0.0246 ± 0.1
19,ACTCCGAT,-0.0923 ± 0.047
20,CATCGGAA,-0.106 ± 0.077
21,ACATGTCC,0.212 ± 0.03
22,ACACGTAC,0.159 ± 0.044
23,CGCAATAG,-0.129 ± 0.02
24,AATTATCC,0.0573 ± 0.0067
25,AACGATCC,-0.124 ± 0.023

row,Sequence,PBM 8-mer E-score
1,AACAGATT,-0.0422 ± 0.079
2,CGACGTGA,0.0688 ± 0.0071
3,CCTCAGGC,-0.057 ± 0.056
4,GTAAGTTA,0.0737 ± 0.022
5,TATTATCA,0.2 ± 0.026
6,CATGCATA,0.242 ± 0.064
7,TATCATGA,0.272 ± 0.0036
8,AATCACCT,0.115 ± 0.11
9,CACGTGAC,0.4879 ± 0.0015
10,CTGTGCCC,-0.035 ± 0.08
11,AATAACAT,0.181 ± 0.049
12,CCGGCGTA,-0.17 ± 0.049
13,CAATGTAC,0.0304 ± 0.16
14,AACTACAG,-0.0267 ± 0.018
15,TGAAGTAA,0.119 ± 0.0048
16,AGAGACCG,-0.14 ± 0.044
17,GACATGCA,0.144 ± 0.07
18,AAATATAA,0.24 ± 0.048
19,CGCACAGA,-0.00527 ± 0.17
20,ACCGGAGT,-0.185 ± 0.077
21,CCGTGACA,0.00228 ± 0.054
22,AACGTGGG,0.215 ± 0.03
23,CATATTAA,0.306 ± 0.014
24,CTTCACCC,0.151 ± 0.046
25,CAACATGC,0.119 ± 0.023

row,Sequence,PBM 8-mer E-score
1,CGTACCAG,-0.0661 ± 0.0056
2,AAGACACG,0.246 ± 0.021
3,ATATGGTA,0.241 ± 0.069
4,ATTGAAAA,0.254 ± 0.087
5,CCGACCCG,-0.101 ± 0.18
6,AGCATGCC,0.12 ± 0.022
7,CCTCGACC,-0.128 ± 0.09
8,AATTTATG,0.237 ± 0.005
9,GACGCGGC,-0.164 ± 0.043
10,AAGTGGCT,0.0496 ± 0.069
11,CCTATACG,0.0369 ± 0.014
12,CCATTAGA,-0.222 ± 0.029
13,CCTAAGCC,-0.125 ± 0.096
14,ACTAACCT,0.0869 ± 0.06
15,CCCATCGA,-0.073 ± 0.074
16,ATTGCATG,0.163 ± 0.15
17,CGTAAAAA,0.107 ± 0.012
18,GATCATAA,0.156 ± 0.094
19,ATGTGTAA,0.236 ± 0.0034
20,AATGCTGG,0.0745 ± 0.034
21,GTAGCACA,-0.0865 ± 0.011
22,ATCGACAA,-0.0231 ± 0.046
23,ATAACTAT,0.143 ± 0.042
24,GAAACATA,0.27 ± 0.089
25,AACGTAAT,0.248 ± 0.037

row,Sequence,PBM 8-mer E-score
1,CAGTGTCG,-0.18 ± 0.018
2,CATGCACA,0.353 ± 0.0061
3,ATATGTGC,0.181 ± 0.014
4,TCTACAAA,0.0553 ± 0.18
5,CTAGGTAA,-0.0715 ± 0.093
6,CTATATGC,0.168 ± 0.083
7,TAACGTGA,0.125 ± 0.039
8,ACATTGTC,0.19 ± 0.033
9,CAACAGGC,-0.126 ± 0.031
10,ATCGTGAC,-0.123 ± 0.014
11,TATGAATA,0.151 ± 0.12
12,CAGCGCCA,-0.237 ± 0.0045
13,GGATGGAC,0.106 ± 0.062
14,CGGCAATC,-0.205 ± 0.029
15,CCGACCGA,-0.158 ± 0.039
16,AATAATAA,0.242 ± 0.013
17,GACAACGC,0.1 ± 0.061
18,AACCACGC,0.178 ± 0.04
19,CCACGCGG,0.433 ± 0.024
20,CCAATGGC,-0.126 ± 0.23
21,CCGTGTTC,0.034 ± 0.081
22,ATGATAAT,0.251 ± 0.078
23,TGTAAGAA,0.12121 ± 1.4e-05
24,ACACATGC,0.23 ± 0.089
25,CCACGAGA,0.0679 ± 0.15

row,Sequence,PBM 8-mer E-score
1,ACATGAGA,0.146 ± 0.056
2,CCTGTTGC,0.0294 ± 0.077
3,CGTGTAAG,0.113 ± 0.075
4,ATTAATGC,0.0772 ± 0.086
5,CCGTGTTA,0.145 ± 0.056
6,CCGACCGC,-0.0589 ± 0.088
7,TACGTGAA,0.0446 ± 0.099
8,AGCTCTCA,-0.0708 ± 0.13
9,ATATACAC,0.161 ± 0.055
10,ACAGTCCG,-0.0248 ± 0.0053
11,GATCAAGA,-0.00477 ± 0.11
12,CGTATCTA,-0.0295 ± 0.068
13,AAACCAGC,-0.182 ± 0.12
14,CCGTGATC,-0.0695 ± 0.058
15,ATATGTTG,0.0792 ± 0.065
16,CCGAAACC,-0.199 ± 0.026
17,AAAGAATA,0.241 ± 0.039
18,CACGTGCG,0.48552 ± 0.00018
19,ACATATCG,0.0595 ± 0.028
20,CAGCATGG,0.331 ± 0.028
21,ACATGAAT,0.245 ± 0.071
22,GCATATGC,0.245 ± 0.008
23,AACAATTG,0.128 ± 0.05
24,ATTTGTTA,0.0868 ± 0.01
25,AGCATGTA,0.238 ± 0.019

row,Sequence,PBM 8-mer E-score
1,AAGCATGG,0.219 ± 0.031
2,AATGCACA,0.128 ± 0.055
3,GCCAACGA,-0.0918 ± 0.043
4,AGACAACG,0.246 ± 0.068
5,AGATTGGG,0.0796 ± 0.049
6,AATGATAC,0.2224 ± 0.00047
7,CCAGCGGA,-0.175 ± 0.022
8,ACATAACA,0.215 ± 0.0054
9,ATGGTGCA,0.264 ± 0.074
10,GCCCTGAC,0.0594 ± 0.023
11,GAGATCAA,0.0454 ± 0.094
12,AGTGGAAA,0.164 ± 0.094
13,ATATAACC,0.0791 ± 0.029
14,CCACATGG,0.366 ± 0.0054
15,TCGCTACA,-0.0172 ± 0.075
16,GTAGTGAC,-0.0549 ± 0.095
17,ACCACGCC,0.0629 ± 0.16
18,CACACGCC,0.0838 ± 0.085
19,CGCGATGA,-0.0499 ± 0.057
20,ATTCCGGC,-0.2339 ± 0.0017
21,CGTTCGTA,0.0244 ± 0.0097
22,AAGGCTCC,-0.199 ± 0.056
23,ATCAACAA,0.15 ± 0.12
24,ATATAACA,0.237 ± 0.052
25,GATTAGAA,0.131 ± 0.017

row,Sequence,PBM 8-mer E-score
1,CTCAACAC,0.202 ± 0.084
2,GATGACAC,0.0335 ± 0.0041
3,AATAACAG,0.17 ± 0.06
4,AAGATATC,0.0756 ± 0.073
5,AATCCAAC,0.0162 ± 0.14
6,GATAATCC,-0.0355 ± 0.034
7,AACTCCGG,-0.0587 ± 0.069
8,TACGGTCA,-0.0681 ± 0.052
9,TAATATAA,0.183 ± 0.014
10,GGCACATA,-0.00374 ± 0.019
11,AAACGTGG,0.206 ± 0.021
12,ACCCTATC,-0.0509 ± 0.049
13,ATAATATA,0.262 ± 0.069
14,ACACGCTG,0.0854 ± 0.074
15,AGTAAACA,0.177 ± 0.012
16,ATGGTCCA,-0.0964 ± 0.052
17,CCTGTGCG,-0.0525 ± 0.063
18,AGCACGCA,-5e-06 ± 0.0011
19,TGCATTAA,0.26 ± 0.051
20,ATACCACC,0.121 ± 0.028
21,CTGAGGAA,-0.111 ± 0.035
22,TTACTAAA,0.109 ± 0.064
